# How the values were obtained:
# Experiment in all cases: DAPPL (digital affinity profiling via proximity ligation, sequencing); 10 mM Tris-HCl pH 7.5, 50 mM NaCl, 1 mM DTT, 4% glycerol, room temperature, 30 min; GST-TFs on glutathione beads, 16-mer random dsDNA library, 0.1% formaldehyde crosslink after washing; high values mean tight binding
# Conditions in all cases: protein: recombinant; tags: N-terminal GST; dsDNA, one strand shown
# [1] = molecular target: T1, ELK1 (Homo sapiens, UniProt P19419 1-428)
# T1 sequence: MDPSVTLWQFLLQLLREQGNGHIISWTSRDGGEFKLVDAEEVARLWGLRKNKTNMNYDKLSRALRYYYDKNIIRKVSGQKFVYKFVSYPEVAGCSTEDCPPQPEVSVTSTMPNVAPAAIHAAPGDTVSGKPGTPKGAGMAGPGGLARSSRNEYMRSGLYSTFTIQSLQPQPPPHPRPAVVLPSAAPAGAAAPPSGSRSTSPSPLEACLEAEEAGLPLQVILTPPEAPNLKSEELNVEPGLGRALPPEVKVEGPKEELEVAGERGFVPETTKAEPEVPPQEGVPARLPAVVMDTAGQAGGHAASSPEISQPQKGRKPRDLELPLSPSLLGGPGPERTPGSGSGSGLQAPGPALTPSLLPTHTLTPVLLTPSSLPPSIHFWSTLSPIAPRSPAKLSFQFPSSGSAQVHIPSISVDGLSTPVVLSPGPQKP
# Procedure, shortened: (§1)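 A tag-only sample was pooled with DNA-barcoded human transcription factors that had been expressed in yeast as GST fusions and captured on glutathione beads. The pools were incubated for 30 min at room temperature with 200 nmole of a random double-stranded 16-mer DNA library in Tris/NaCl/DTT/glycerol buffer, then washed, crosslinked with 0.1% formaldehyde, proximity-ligated (BsaI/T4 ligase, 1 h, 37 °C), PCR-amplified and sequenced on an Illumina NextSeq500. Binding signal is each hexamer's read frequency for a factor divided by its frequency for the tag-only sample.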
# [2] = molecular target: T2, GABPA (Homo sapiens, UniProt Q06546 1-454)
# T2 sequence: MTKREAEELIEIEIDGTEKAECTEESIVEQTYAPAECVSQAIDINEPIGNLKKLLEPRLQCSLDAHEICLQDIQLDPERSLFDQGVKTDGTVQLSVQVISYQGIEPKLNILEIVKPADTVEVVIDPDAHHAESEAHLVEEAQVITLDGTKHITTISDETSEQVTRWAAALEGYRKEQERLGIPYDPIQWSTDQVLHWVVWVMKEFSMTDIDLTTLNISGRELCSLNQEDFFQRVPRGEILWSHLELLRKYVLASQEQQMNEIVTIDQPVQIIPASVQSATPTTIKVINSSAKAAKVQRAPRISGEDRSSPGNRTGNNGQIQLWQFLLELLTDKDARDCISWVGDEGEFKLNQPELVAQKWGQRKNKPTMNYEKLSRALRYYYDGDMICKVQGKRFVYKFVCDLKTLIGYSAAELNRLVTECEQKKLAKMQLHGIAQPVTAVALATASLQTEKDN
# Procedure, shortened: as §1
# [3] = molecular target: T3, ERG (Homo sapiens, UniProt P11308 1-479)
# T3 sequence: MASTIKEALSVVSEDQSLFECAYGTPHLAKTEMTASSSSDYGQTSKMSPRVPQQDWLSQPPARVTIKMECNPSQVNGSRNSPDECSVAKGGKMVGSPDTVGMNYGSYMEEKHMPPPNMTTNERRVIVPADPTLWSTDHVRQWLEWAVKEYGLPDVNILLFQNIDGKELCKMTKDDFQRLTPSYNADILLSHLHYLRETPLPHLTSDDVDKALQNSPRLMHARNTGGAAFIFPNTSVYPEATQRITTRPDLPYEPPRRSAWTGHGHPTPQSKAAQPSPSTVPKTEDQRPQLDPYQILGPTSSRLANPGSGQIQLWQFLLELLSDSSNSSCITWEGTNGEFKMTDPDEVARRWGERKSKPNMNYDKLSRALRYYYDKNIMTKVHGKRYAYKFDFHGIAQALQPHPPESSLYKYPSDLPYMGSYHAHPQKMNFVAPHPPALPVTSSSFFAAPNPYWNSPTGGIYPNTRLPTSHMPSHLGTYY
# Procedure, shortened: as §1
# [4] = molecular target: ELF1 (Homo sapiens, UniProt P32519 1-619)
# Procedure, shortened: as §1
# [5] = molecular target: T4, EHF (Homo sapiens, UniProt Q9NZC4 1-300)
# T4 sequence: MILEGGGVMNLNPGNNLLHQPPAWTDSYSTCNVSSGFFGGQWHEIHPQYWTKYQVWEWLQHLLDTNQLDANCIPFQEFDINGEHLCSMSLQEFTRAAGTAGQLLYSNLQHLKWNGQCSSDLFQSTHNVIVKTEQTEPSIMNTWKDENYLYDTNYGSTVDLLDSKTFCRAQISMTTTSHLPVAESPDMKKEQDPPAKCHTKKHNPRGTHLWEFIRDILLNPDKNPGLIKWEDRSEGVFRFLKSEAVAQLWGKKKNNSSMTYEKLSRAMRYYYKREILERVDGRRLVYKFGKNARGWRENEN
# Procedure, shortened: as §1
# [6] = molecular target: SPIB (Homo sapiens, UniProt Q01892 1-262)
# Procedure, shortened: as §1
# [7] = molecular target: T5, FEV (Homo sapiens, UniProt Q99581 1-238)
# T5 sequence: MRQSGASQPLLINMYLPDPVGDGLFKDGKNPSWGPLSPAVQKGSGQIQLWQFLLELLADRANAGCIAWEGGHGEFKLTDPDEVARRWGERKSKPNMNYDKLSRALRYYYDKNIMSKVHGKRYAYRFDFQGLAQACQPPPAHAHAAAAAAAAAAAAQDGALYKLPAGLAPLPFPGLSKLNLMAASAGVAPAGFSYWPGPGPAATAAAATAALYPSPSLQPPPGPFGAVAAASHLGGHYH
# Procedure, shortened: as §1
# [8] = molecular target: ETV5 (Homo sapiens, UniProt P41161 1-510)
# Procedure, shortened: as §1
# [9] = molecular target: ELF4 (Homo sapiens, UniProt Q99607 1-663)
# Procedure, shortened: as §1
# [10] = molecular target: T6, ELK4 (Homo sapiens, UniProt P28324-2 1-405)
# T6 sequence: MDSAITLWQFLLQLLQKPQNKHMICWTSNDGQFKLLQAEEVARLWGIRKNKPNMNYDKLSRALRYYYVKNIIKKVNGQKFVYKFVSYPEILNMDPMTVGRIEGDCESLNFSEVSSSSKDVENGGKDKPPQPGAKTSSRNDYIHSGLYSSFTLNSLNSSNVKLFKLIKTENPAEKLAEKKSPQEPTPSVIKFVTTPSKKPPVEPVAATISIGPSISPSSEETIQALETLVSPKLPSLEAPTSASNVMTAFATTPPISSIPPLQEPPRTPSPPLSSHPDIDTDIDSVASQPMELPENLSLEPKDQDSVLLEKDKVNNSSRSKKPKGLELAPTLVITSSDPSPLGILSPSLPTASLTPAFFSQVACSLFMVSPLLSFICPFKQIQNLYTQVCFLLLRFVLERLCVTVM
# Procedure, shortened: as §1
# [11] = molecular target: T7, ELF3 (Homo sapiens, UniProt P78545 1-371)
# T7 sequence: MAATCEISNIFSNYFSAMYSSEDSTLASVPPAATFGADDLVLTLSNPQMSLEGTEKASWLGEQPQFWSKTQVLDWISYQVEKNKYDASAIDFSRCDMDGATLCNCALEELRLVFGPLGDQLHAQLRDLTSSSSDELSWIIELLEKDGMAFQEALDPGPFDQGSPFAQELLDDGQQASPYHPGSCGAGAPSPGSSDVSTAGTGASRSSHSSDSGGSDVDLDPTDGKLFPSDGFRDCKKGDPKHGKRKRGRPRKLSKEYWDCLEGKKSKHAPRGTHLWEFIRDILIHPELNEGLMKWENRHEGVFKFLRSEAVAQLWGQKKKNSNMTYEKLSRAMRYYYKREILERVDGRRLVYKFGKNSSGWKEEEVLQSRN
# Procedure, shortened: as §1
# [12] = molecular target: ETV1 (Homo sapiens, UniProt P50549 1-477)
# Procedure, shortened: as §1
# [13] = molecular target: T8, ERF (Homo sapiens, UniProt P50548 1-548)
# T8 sequence: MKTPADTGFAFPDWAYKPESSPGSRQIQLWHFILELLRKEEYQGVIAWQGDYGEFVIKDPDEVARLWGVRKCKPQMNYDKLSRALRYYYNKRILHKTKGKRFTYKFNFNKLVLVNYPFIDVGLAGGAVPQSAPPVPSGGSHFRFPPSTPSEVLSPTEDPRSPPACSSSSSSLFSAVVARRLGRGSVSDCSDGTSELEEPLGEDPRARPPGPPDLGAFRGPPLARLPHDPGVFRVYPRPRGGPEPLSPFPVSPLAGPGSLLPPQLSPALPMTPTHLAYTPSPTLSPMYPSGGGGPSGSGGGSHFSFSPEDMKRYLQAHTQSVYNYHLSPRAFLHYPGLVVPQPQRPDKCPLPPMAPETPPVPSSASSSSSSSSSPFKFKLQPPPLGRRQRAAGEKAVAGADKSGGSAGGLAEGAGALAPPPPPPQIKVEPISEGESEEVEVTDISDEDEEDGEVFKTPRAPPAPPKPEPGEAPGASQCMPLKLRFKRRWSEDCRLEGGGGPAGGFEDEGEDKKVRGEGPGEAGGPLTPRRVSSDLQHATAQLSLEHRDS
# Procedure, shortened: as §1
# [14] = molecular target: T9, ETV3L (Homo sapiens, UniProt Q6ZN32 1-361)
# T9 sequence: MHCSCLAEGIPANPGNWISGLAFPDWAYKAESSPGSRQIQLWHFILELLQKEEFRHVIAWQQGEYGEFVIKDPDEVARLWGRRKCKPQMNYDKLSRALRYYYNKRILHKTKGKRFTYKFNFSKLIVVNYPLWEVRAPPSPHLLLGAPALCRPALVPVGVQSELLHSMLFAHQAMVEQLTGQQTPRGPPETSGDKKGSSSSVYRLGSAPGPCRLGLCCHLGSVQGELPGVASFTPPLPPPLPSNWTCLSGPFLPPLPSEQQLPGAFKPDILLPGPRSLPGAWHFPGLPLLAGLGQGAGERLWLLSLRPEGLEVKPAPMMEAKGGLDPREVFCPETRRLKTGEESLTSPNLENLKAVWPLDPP
# Procedure, shortened: as §1
# [15] = molecular target: T10, ETS2 (Homo sapiens, UniProt P15036 1-469)
# T10 sequence: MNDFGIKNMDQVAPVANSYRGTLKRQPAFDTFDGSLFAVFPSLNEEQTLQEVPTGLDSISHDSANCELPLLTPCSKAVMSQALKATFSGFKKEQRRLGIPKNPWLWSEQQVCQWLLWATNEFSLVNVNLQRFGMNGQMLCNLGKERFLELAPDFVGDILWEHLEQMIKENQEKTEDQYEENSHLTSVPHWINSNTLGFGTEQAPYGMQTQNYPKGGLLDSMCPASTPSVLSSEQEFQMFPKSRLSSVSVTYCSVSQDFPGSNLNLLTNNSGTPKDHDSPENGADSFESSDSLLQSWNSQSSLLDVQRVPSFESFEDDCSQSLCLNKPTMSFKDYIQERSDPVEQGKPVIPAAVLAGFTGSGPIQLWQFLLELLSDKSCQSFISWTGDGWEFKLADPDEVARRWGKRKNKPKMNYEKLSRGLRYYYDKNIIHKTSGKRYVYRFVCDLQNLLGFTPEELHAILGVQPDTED
# Procedure, shortened: as §1
# [16] = molecular target: T11, SPDEF (Homo sapiens, UniProt O95238 1-335)
# T11 sequence: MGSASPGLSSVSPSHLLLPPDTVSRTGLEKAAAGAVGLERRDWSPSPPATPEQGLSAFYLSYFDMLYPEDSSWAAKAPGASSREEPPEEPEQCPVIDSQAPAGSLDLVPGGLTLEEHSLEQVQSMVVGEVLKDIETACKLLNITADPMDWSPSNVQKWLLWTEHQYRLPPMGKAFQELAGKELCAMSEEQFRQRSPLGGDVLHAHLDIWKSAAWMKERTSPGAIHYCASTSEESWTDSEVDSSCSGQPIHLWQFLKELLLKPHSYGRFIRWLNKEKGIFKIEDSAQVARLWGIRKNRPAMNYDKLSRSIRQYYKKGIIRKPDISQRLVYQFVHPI
# Procedure, shortened: as §1
# [17] = molecular target: T12, ETV3 (Homo sapiens, UniProt P41162-2 1-143)
# T12 sequence: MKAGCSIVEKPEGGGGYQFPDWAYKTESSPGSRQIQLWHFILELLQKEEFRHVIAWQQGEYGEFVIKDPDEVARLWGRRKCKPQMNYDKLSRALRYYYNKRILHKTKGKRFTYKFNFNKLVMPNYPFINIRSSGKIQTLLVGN
# Procedure, shortened: as §1
# [18] = molecular target: ETV6 (Homo sapiens, UniProt P41212 1-452)
# Procedure, shortened: as §1
# Chain of ETV5 (P41161 whole entry): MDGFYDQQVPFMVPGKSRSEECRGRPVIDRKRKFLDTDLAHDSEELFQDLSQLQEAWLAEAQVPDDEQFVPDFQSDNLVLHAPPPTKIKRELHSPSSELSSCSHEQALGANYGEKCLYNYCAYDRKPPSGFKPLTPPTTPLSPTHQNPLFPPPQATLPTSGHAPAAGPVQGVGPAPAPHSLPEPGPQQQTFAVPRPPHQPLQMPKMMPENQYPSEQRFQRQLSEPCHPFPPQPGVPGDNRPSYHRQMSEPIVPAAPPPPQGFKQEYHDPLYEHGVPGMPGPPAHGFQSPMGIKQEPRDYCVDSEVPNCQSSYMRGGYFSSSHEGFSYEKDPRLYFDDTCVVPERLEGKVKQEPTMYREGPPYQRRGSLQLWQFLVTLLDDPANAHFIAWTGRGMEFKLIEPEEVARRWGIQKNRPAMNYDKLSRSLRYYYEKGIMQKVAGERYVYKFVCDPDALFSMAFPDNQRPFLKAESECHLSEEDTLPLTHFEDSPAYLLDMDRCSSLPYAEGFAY
# Chain of ETV6 (P41212 whole entry): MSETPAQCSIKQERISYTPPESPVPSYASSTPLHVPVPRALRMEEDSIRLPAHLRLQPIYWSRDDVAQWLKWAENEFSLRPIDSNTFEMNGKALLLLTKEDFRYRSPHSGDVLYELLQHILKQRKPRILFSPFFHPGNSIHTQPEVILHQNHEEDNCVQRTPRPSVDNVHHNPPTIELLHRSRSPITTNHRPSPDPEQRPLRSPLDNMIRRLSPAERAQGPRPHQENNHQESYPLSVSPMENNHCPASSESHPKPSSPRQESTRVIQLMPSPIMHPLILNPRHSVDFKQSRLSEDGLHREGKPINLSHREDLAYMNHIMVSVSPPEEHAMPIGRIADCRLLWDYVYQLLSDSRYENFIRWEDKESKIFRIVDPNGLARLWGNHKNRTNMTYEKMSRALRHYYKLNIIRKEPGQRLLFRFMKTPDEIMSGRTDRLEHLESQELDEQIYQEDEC
# Chain of ETV1 (P50549 whole entry): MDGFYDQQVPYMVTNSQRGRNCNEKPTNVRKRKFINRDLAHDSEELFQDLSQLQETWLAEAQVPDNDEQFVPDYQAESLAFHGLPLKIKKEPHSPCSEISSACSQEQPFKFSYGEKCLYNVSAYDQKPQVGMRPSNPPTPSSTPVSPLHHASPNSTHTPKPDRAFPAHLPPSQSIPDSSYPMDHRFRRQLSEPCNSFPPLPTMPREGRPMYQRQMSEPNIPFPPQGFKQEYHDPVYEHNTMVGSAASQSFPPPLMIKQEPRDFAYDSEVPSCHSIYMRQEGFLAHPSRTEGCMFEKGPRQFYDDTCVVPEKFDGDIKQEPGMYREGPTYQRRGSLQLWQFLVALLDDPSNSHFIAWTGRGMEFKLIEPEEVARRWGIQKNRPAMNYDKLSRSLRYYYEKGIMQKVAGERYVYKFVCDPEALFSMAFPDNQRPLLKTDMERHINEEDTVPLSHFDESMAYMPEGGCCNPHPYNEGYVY
# Chain of ELF4 (Q99607 whole entry): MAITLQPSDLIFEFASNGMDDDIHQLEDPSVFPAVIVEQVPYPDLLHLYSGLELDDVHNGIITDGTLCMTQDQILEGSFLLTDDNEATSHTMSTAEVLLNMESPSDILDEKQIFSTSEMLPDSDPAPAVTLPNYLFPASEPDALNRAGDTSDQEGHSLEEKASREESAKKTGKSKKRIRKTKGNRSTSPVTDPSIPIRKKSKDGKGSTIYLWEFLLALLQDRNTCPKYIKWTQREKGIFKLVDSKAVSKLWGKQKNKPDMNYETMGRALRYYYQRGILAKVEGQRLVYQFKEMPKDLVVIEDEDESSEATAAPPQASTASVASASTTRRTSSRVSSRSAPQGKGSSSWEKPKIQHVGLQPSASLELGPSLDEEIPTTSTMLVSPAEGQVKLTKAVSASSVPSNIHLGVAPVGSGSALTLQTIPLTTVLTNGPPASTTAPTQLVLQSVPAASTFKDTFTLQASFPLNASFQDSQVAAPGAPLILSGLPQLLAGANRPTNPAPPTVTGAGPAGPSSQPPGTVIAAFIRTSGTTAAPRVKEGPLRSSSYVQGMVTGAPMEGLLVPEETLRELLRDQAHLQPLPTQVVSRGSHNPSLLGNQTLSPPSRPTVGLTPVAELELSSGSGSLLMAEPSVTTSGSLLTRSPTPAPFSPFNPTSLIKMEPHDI
# Chain of SPIB (Q01892 whole entry): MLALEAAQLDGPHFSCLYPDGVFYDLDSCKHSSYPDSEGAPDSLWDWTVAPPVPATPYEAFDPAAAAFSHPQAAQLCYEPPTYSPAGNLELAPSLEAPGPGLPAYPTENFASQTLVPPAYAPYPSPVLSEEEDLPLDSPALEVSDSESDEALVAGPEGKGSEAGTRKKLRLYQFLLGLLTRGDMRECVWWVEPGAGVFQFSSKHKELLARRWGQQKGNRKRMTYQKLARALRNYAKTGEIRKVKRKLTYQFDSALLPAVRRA
# Chain of ELF1 (P32519 whole entry): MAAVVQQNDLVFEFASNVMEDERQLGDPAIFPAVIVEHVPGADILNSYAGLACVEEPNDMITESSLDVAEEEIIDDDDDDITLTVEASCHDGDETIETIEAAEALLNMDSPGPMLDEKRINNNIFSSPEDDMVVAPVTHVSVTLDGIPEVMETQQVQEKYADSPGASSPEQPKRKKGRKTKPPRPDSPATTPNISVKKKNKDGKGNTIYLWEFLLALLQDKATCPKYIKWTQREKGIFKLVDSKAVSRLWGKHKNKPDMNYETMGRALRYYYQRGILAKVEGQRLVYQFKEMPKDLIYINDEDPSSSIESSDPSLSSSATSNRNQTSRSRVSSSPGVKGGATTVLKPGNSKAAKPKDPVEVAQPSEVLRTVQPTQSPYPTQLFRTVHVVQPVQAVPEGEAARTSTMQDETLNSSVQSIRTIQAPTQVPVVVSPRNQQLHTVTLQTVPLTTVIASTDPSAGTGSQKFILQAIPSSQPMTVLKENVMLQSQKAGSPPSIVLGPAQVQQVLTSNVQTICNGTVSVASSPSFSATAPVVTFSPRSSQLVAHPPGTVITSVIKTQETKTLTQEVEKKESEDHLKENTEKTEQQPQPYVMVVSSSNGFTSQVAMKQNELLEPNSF
sequence,measurement,setting,value
TGATAC,binding signal,[1],"1.17 fold enrichment (6-mer frequency, TF over GST control)"
same,binding signal,[2],"1.16 fold enrichment (6-mer frequency, TF over GST control)"
same,binding signal,[3],"1.13 fold enrichment (6-mer frequency, TF over GST control)"
same,binding signal,[4],"1.14 fold enrichment (6-mer frequency, TF over GST control)"
same,binding signal,[5],"1.11 fold enrichment (6-mer frequency, TF over GST control)"
same,binding signal,[6],"1.12 fold enrichment (6-mer frequency, TF over GST control)"
same,binding signal,[7],"1.21 fold enrichment (6-mer frequency, TF over GST control)"
same,binding signal,[8],"1.1 fold enrichment (6-mer frequency, TF over GST control)"
same,binding signal,[9],"1.13 fold enrichment (6-mer frequency, TF over GST control)"
same,binding signal,[10],"1.29 fold enrichment (6-mer frequency, TF over GST control)"
same,binding signal,[11],"1.16 fold enrichment (6-mer frequency, TF over GST control)"
same,binding signal,[12],"1.08 fold enrichment (6-mer frequency, TF over GST control)"
same,binding signal,[13],"1.13 fold enrichment (6-mer frequency, TF over GST control)"
same,binding signal,[14],"1.07 fold enrichment (6-mer frequency, TF over GST control)"
same,binding signal,[15],"1.1 fold enrichment (6-mer frequency, TF over GST control)"
same,binding signal,[16],"1.17 fold enrichment (6-mer frequency, TF over GST control)"
same,binding signal,[17],"1.1 fold enrichment (6-mer frequency, TF over GST control)"
same,binding signal,[18],"1.1 fold enrichment (6-mer frequency, TF over GST control)"

# From PMC7862700, “An all-to-all approach to the identification of sequence-specific readers for epigenetic DNA modifications on cytosine”
